Some test systems named below: SR leukemia; RPMI-8226 leukemia; OVCAR-8 ovarian; OVCAR-5 ovarian; OVCAR-4 ovarian; SK-OV-3 ovarian; OVCAR-3 ovarian; HS 578T breast; NCI/ADR-RES ovarian; T-47D breast; BT-549 breast; MDA-MB-435 melanoma; SW-620 colon; MCF7 breast; HCT-116 colon; HCC-2998 colon; KM12 colon; IGROV1 ovarian.
Common to all, as to experiment: NCI-60 one-dose screen, 48 h (100 = growth as untreated, 0 = no growth, -100 = all killed)
Common to all, as to settings: 10 µM unless noted

This is part of a sample that, as a whole, favours compounds with a hit. Of some 83,000 tested, about 20% had one in any assay.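 Treatment: one concentration, 48 hours, 96-well format. Scoring: percent growth, with anything below 10 considered active.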 Unmarked numbers belong to inactive results. Active and inactive are the calls of the source.

With `CCCCC(=O)Nc1ncc(Cc2ccccc2Cl)s1`, the growth in the experiment with SR leukemia was 25.8%; in the experiment with RPMI-8226 leukemia, 49.2%; in the experiment on OVCAR-8 ovarian, 49%; with OVCAR-5 ovarian it was 59%; in the experiment on OVCAR-4 ovarian, 68.1%; with SK-OV-3 ovarian it was 63.3%. The growth is 30.1% with OVCAR-3 ovarian; 31.3% in the experiment on HS 578T breast; 23.7% in the experiment on NCI/ADR-RES ovarian; 34.1% in the experiment with T-47D breast; 47.1% in the experiment with BT-549 breast; -31.8% (active) in the experiment with MDA-MB-435 melanoma. Besides, the growth in the experiment with SW-620 colon is 24.5%; in the experiment with MCF7 breast, 17.8%; in the experiment on HCT-116 colon it was 21.2%; in the experiment on HCC-2998 colon, 52.6%; in the experiment on KM12 colon, 25.2%.

For `COc1cc(C(=O)c2c(N)ncn2-c2ccccc2)cc(OC)c1OC`, the growth in the experiment on SR leukemia was 122%; with RPMI-8226 leukemia it was 136%; in the experiment with OVCAR-8 ovarian it was 101%; in the experiment with OVCAR-5 ovarian, 102%; with OVCAR-4 ovarian, 101%; in the experiment with SK-OV-3 ovarian it was 95.4%. Moreover, the growth in the experiment on OVCAR-3 ovarian is 99.2%; with HS 578T breast, 98.5%; with NCI/ADR-RES ovarian, 82.5%; with T-47D breast it was 101%; in the experiment on BT-549 breast, 98.8%; in the experiment with MDA-MB-435 melanoma, 43.8%. The growth in the experiment with SW-620 colon is 88.1%; in the experiment with MCF7 breast it was 87.1%; in the experiment with HCT-116 colon it was 90.3%; in the experiment on HCC-2998 colon it was 99.6%; in the experiment with KM12 colon, 72.4%.

With `N#Cc1c(NC(=O)c2cccs2)[n+]([O-])c2ccc(Cl)cc2[n+]1[O-]`, the growth in the experiment with SR leukemia is 109%; in the experiment with RPMI-8226 leukemia, 104%; with OVCAR-8 ovarian it was 108%; with OVCAR-5 ovarian it was 114%; in the experiment with OVCAR-4 ovarian, 94.8%; in the experiment on SK-OV-3 ovarian, 94%. For the same compound, the growth in the experiment on OVCAR-3 ovarian is 81.5%; in the experiment with HS 578T breast, 56.9%; in the experiment with NCI/ADR-RES ovarian, 99.2%; in the experiment with T-47D breast it was 91.4%; with BT-549 breast, 113%; with MDA-MB-435 melanoma it was 89.2%. For the same compound, the growth in the experiment on SW-620 colon was 85.3%; with MCF7 breast it was 101%; with HCT-116 colon it was 79.8%; with HCC-2998 colon, 111%; with KM12 colon, 98.6%.

On to `COc1ccc(C2CC(c3ccc4c(c3)OCO4)=Nc3c(N)ncnc3N2)cc1` (stereo unspecified), for which the growth in the experiment on SR leukemia is 86.4%; in the experiment with RPMI-8226 leukemia, 55.7%; in the experiment on OVCAR-8 ovarian it was 103%; in the experiment with OVCAR-5 ovarian, 82.9%; with OVCAR-4 ovarian it was 102%; in the experiment with SK-OV-3 ovarian, 103%. Also, the growth in the experiment with IGROV1 ovarian is 104%; in the experiment on HS 578T breast, 103%; in the experiment with NCI/ADR-RES ovarian, 92.3%; in the experiment with T-47D breast it was 84.9%; in the experiment with BT-549 breast it was 118%; with MDA-MB-435 melanoma, 105%. Further, the growth is 95.9% in the experiment on SW-620 colon; 90.6% in the experiment with MCF7 breast; 98.5% with HCT-116 colon; 92.4% in the experiment on HCC-2998 colon; 100% in the experiment on KM12 colon.

For the compound `C=C1C(=O)O[C@H]2[C@H]1CC/C(CNC(=O)c1cc3ccccc3[nH]1)=C\CC[C@@]1(C)O[C@@H]21`, the growth with SR leukemia is -37.4% (active); in the experiment with RPMI-8226 leukemia, -29% (active); in the experiment with OVCAR-8 ovarian, -26.2% (active); in the experiment with OVCAR-5 ovarian, -46% (active); with OVCAR-4 ovarian, -7.16% (active); with SK-OV-3 ovarian, 68%. Further, the growth was -26.3% (active) in the experiment with IGROV1 ovarian; 42.7% with HS 578T breast; 22.4% in the experiment with NCI/ADR-RES ovarian; -42.2% (active) in the experiment with T-47D breast; -79.8% (active) with BT-549 breast; -37.2% (active) in the experiment on MDA-MB-435 melanoma. Also, the growth was -57.4% (active) in the experiment on SW-620 colon; -56.7% (active) in the experiment with MCF7 breast; -84% (active) in the experiment on HCT-116 colon; -75.5% (active) in the experiment with HCC-2998 colon; -38.4% (active) in the experiment with KM12 colon.

On to `CCOC(=O)/C=C/c1c(C)[nH]c(=O)[nH]c1=O`, for which the growth in the experiment with SR leukemia is 69.6%; with RPMI-8226 leukemia it was 110%; in the experiment with OVCAR-8 ovarian it was 83.2%; in the experiment with OVCAR-5 ovarian, 71.8%; with OVCAR-4 ovarian, 97.5%; with SK-OV-3 ovarian, 99.4%. Also, the growth with OVCAR-3 ovarian is 118%; in the experiment with HS 578T breast, 105%; in the experiment with NCI/ADR-RES ovarian, 81.9%; in the experiment with T-47D breast, 102%; with BT-549 breast, 99.1%; in the experiment on MDA-MB-435 melanoma it was 109%. Besides, the growth was 56.7% with SW-620 colon; 69.6% in the experiment with MCF7 breast; 53% in the experiment with HCT-116 colon; 107% in the experiment with HCC-2998 colon; 93.4% with KM12 colon.

Consider `O=C(Cn1nnc2ccccc21)Nc1ccc(-c2nc3ccccc3s2)cc1`, for which the growth with SR leukemia was 40.2%; in the experiment on RPMI-8226 leukemia it was 85.3%; in the experiment on OVCAR-8 ovarian it was 98.5%; with OVCAR-5 ovarian it was 104%; in the experiment with OVCAR-4 ovarian, 72.2%; with SK-OV-3 ovarian, 104%. Besides, the growth in the experiment with IGROV1 ovarian is 97.5%; in the experiment on HS 578T breast it was 112%; in the experiment on NCI/ADR-RES ovarian, 96.2%; in the experiment with T-47D breast, 66.9%; in the experiment on MDA-MB-435 melanoma, 95.9%; in the experiment on SW-620 colon it was 94.5%. Besides, the growth in the experiment with MCF7 breast was 28.9%; in the experiment on HCT-116 colon, 97.4%; with HCC-2998 colon, 93.7%; in the experiment on KM12 colon, 91.4%.

Turning to `CC/C=C1/C(=O)C=C[C@@H]1C/C=C\CCCC(=O)OC`, the growth in the experiment on SR leukemia is 4.16% (active); in the experiment on RPMI-8226 leukemia it was -5.45% (active); with OVCAR-8 ovarian it was 25.7%; in the experiment on OVCAR-5 ovarian, 112%; with OVCAR-4 ovarian, 96.9%; with SK-OV-3 ovarian, 117%. Besides, the growth with IGROV1 ovarian is 105%; in the experiment with HS 578T breast, 43%; in the experiment with NCI/ADR-RES ovarian it was 57.7%; with T-47D breast, 62.4%; with BT-549 breast, 16.6%; in the experiment with MDA-MB-435 melanoma it was 4.2% (active). The growth in the experiment with SW-620 colon was 14.9%; in the experiment with MCF7 breast it was 15.6%; with HCT-116 colon, -59.6% (active); in the experiment with HCC-2998 colon, 114%; with KM12 colon, 17.1%.

With `O=C(c1ccc(Cl)cc1Cl)N1c2ccccc2Sc2ccccc21`, the growth is 32.2% in the experiment on SR leukemia; 55.3% in the experiment with RPMI-8226 leukemia; 50.7% in the experiment on OVCAR-8 ovarian; 71.4% in the experiment with OVCAR-5 ovarian; 81.9% in the experiment with OVCAR-4 ovarian; 69.1% with SK-OV-3 ovarian. In addition, the growth was 60.9% in the experiment on IGROV1 ovarian; 95.9% in the experiment with HS 578T breast; 60.9% in the experiment on NCI/ADR-RES ovarian; 67.3% with T-47D breast; 47.9% in the experiment on MDA-MB-435 melanoma; 38.3% in the experiment on SW-620 colon. For the same compound, the growth was 52.4% in the experiment with MCF7 breast, 22.8% in the experiment on HCT-116 colon, 64.6% with HCC-2998 colon and 49.8% with KM12 colon.

These data come from PubChem BioAssay (NCI).
